# PubChem BioAssay (NCATS)
# Inconclusive results are not listed. Activity calls are given as the source filed them. Calls follow the shape of the dose curve; as a rule, active = well fitted curve in the direction sought with a large enough effect; inconclusive = small, poorly fitted or top-dose-only effect, or another doubt; inactive = no such curve, though single readings can be large or run the other way.
# Biological target: Ferritin light chain (Equus caballus) (UniProt P02791)
# Experiment: qHTS Validation Assay for Identification of Novel General Anesthetics (AID 2323)
# Conditions: horse apoferritin, anesthetic-site fluorescent probe displacement; series mostly up to 76.9 µM; activity change, negative = inhibition: at the top concentration
# Excerpt: Source: NIH Chemical Genomics Center [NCGC]
# Assay Submitter: Roderic Eckenhoff, University of Pennsylvania
# Screening Center PI: Christopher P. Austin, NIH
# Probe Development: NIH Chemical Genomics Center [NCGC]
# Anesthetic development has remained a largely empirical process. There are growing concerns about the cognitive effects of known general anesthetics and acceleration of the onset of neurodegenerative disease. The compounds' toxicity and multiple specific binding targets in the mammalian brain [4] has made them less attractive as drug leads. In this assay, a GABAergic mimetic model system, apoferritin and a profluorescent 1-aminoanthracene ligand (1-AMA), was used to construct a competitive binding assay for identification of novel general anesthetics. The assay was validated for 1-AMA using other known anesthetics, such as isoflurane (CID:3763) and propofol (CID: 4943), [6].
# [1] S.L. Bianchi, T. Tran, C. Liu, S. Lin, Y. Li, J.M. Keller, R.G. Eckenhoff, and M.F. Eckenhoff, Brain and behavior changes in 12-month-old Tg2576 and nontransgenic mice exposed to anesthetics. Neurobiol Aging 29 (2008) 1002-10.
# [2] Z. Xie, Y. Dong, U. Maeda, R.D. Moir, W. Xia, D.J. Culley, G. Crosby, and R.E. Tanzi, The inhalation anesthetic isoflurane induces a vicious cycle of apoptosis and amyloid beta-protein accumulation. J Neurosci 27 (2007) 1247-54.
# [3] P. Honegger, and J.M. Matthieu, Selective toxicity of the general anesthetic propofol for GABAergic neurons in rat brain cell cultures. J Neurosci Res 45 (1996) 631-6.
# [4] M.F. Eckenhoff, K. Chan, and R.G. Eckenhoff, Multiple specific binding targets for inhaled anesthetics in the mammalian brain. J Pharmacol Exp Ther 300 (2002) 172-9.
# [5] C.A. Butts, J. Xi, G. Brannigan, A.A. Saad, S.P. Venkatachalan, R.A. Pearce, M.L. Klein, R.G. Eckenhoff, and I.J. Dmochowski, Identification of a fluorescent general anesthetic, 1-aminoanthracene. Proc Natl Acad Sci U S A 106 (2009) 6501-6.
# [6] W.A. Lea, J. Xi, A. Jadhav, L. Lu, C.P. Austin, A. Simeonov, and R.G. Eckenhoff, A high-throughput approach for identification of novel general anesthetics. PLoS One 4 (2009) e7150.
# Three uL of reagents (free 1-AMA (50% saturated solution of 1-aminoanthracene
# in PBS) in columns 3, 4 as negative control and 1-AMA/apoferritin mixture (10 uM horse-spleen apoferritin in 50% saturated 1-aminoanthracene in PBS) in columns 1, 2, 5-48) was dispensed into 1536-well Greiner black assay plates. Compounds (23 nL) were transferred via Kalypsys pintool equipped with 1,536-pin array (10 nL slotted pins, V&P Scientific, San Diego, CA). Titration of the positive control, propofol, were delivered via pin transfer from separate control plates to the 2nd column of each assay plate. The starting concentration of the control, dissolved in DMSO, was at 160 mM, followed by two-fold dilution points in duplicate, for a total of 16 concentrations. The plates were incubated for 10 min at room temperature, and then read on an EnVision HTS multilabel reader (Perkin-Elmer, Waltham, MA) (end point read, 3 min/plate) using Fura2 BFP excitation filter (380 nm, bandwidth 10 nm) and fluorescein emission filter (535 nm, bandwidth 25 nm) set. A LANCE/DELFIA dichroic mirror with a cutoff wavelength at 400 nm was used to maximize signal accuracy and strength. Vehicle-only plates, with DMSO being pin-transferred to the entire column 5-48 compound area, were inserted uniformly at the beginning and the end of each library in order to monitor for and record any shifts in the background. Activity was computed as the normalized fluorescence response relative to free 1-AMA and 1-AMA/apoferritin complex values. Concentration-effect relationships were derived by using curve fitting algorithms developed in-house (http://ncgc.nih.gov/pub/openhts/). A four parameter Hill equation was fitted to the concentration-response data by minimizing the residual error between the modeled and observed responses.
# % is scaled to controls: 0 for no effect and ±100 for the full control effect; potency is read from the fitted curve at half-maximal effect.
# Ferritin light chain (Equus caballus), sequence (P02791 2-175 limits assumed): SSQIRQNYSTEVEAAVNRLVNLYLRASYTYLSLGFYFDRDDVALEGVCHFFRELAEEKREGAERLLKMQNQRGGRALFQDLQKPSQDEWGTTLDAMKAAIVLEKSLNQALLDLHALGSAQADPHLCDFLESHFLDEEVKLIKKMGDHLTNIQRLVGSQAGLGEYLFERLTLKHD
SMILES,"activity change, negative = inhibition",Potency
CNCCNS(=O)(=O)c1cccc2cnccc12,-0.334% (inactive),–
O=c1onc2cnc3ccccc3n12,24.2% (inactive),–
COc1ccc2c(c1)c(CC(=O)O)c(C)n2C(=O)c1ccccc1,-11.8% (inactive),–
O=c1[nH]c2ccccc2c2ccccc12,25.8% (inactive),–
Cc1ccc2c(c1)C(N1CCN(C)CC1)=Nc1cccnc1N2,-12.1% (inactive),–
CC[C@@H]1Cc2cc(O)ccc2C2=C1c1ccc(O)cc1C[C@H]2CC,388% (inactive),–
C=CC1(C)CC(=O)C2(O)C(C)(O1)C(OC(C)=O)C(O)C1C(C)(C)CCC(O)C12C (stereo not given),-4.91% (inactive),–
NC1CCN(O)C1=O (stereo not given),-5.22% (inactive),–
CN1CCC2(CCN3CCc4c(oc5ccccc45)C3C2)N(C)C1=O (stereo not given),1.16% (inactive),–
CC(N)(Cc1ccc(O)c(O)c1)C(=O)O (stereo not given),-1.35% (inactive),–
C=CCN1CCc2cc(O)c(O)cc2C(c2ccccc2)C1 (stereo not given),-15% (inactive),–
Cn1c(=O)[nH]c2ncn(C)c2c1=O,-7.16% (inactive),–
CCC1(O)CC2CN(CCc3c([nH]c4ccccc34)[C@@](C(=O)OC)(c3cc4c(cc3OC)N(C)C3[C@]45CCN4CC=C[C@@](CC)([C@@H](OC(C)=O)[C@]3(O)C(=O)OC)[C@H]45)C2)C1 (stereo not given in full),-10.2% (inactive),–
Cc1ccc([N+](=O)[O-])cc1S(=O)(=O)N(C)C,–,inactive
Cn1c(=O)c2[nH]c(C3CCCC3)nc2n(C)c1=O,-2.98% (inactive),–
N#Cc1cc2nc(O)c(O)nc2cc1[N+](=O)[O-],324% (inactive),–
CCCCOC(=O)NS(=O)(=O)c1sc(CC(C)C)cc1-c1ccc(Cn2c(CC)nc3c(C)cc(C)nc32)cc1,65.4% (inactive),–
NC1(C(=O)O)CCc2cc(C(=O)O)ccc21 (stereo not given),14.2% (inactive),–
CCCCS(=N)(=O)CC[C@H](N)C(=O)O (stereo not given in full),7.16% (inactive),–
Nc1ccc2c3c(cccc13)C(=O)NC2=O,182% (inactive),–

SMILES,"activity change, negative = inhibition",Potency
N=C(N)c1ccc(OCCCCCOc2ccc(C(=N)N)cc2)cc1 (tested in a mixture with another compound),-16.8% (inactive),–
CC(=O)NNC(=O)N1Cc2ccccc2Oc2ccc(Cl)cc21,-4.8% (inactive),–
c1ccc(C2CN3CCSC3=N2)cc1 (stereo not given),-15.2% (inactive),–
CN(C)C(=O)/N=N/C(=O)N(C)C,-9.47% (inactive),–
NCC(O)C1CCCCCCC1 (stereo not given),1.19% (inactive),–
N[C@@H](Cc1ccc(F)cc1)C(=O)O,27.7% (inactive),–
NCCS(=O)O,0.184% (inactive),–
CC(N)=NCCCC[C@@H](N)C(=O)O,3.6% (inactive),–
CCN(CC)CCCCCCCCOC(=O)c1cc(OC)c(OC)c(OC)c1,-1.66% (inactive),–
Cn1c(=O)c2c(nc(/C=C/c3cccc(Cl)c3)n2C)n(C)c1=O,271% (inactive),–
CCCCCCC/C=C\CCCCCCCCC(=O)O,–,31.6 µM (active)
Nc1ccc(CCNc2ncnc3c2ncn3C2OC(CO)C(O)C2O)cc1 (stereo not given),-6.73% (inactive),–
CC(N)=O,0.308% (inactive),–
N[C@@H](Cc1c[nH]c2ccccc12)C(=O)O,-1.28% (inactive),–
NC1(C(=O)O)CCCCC1,-2.33% (inactive),–
O=c1cc(-c2ccccc2)[nH]c2nc(Cl)ccc12,65.6% (inactive),–
CCCn1c(=O)c2[nH]c(C3CCCC3)nc2n(CCC)c1=O,-4.94% (inactive),–
Oc1ccc(Cn2cc[nH]c2=S)cc1,-1.46% (inactive),–
O=C(O)c1ccccc1Nc1cccc(OCc2ccc3ccccc3n2)c1,-15.8% (inactive),–
COc1cc(C(O)CO)ccc1O (stereo not given),-0.547% (inactive),–
